# Results reported in article PMC5540273 (PLoS ONE, 2017).
# Tests used:
# Conditions in all cases: concentration: 1 μM, replicates: in singlicate; n = 1
# [1] = test system: PAK6
# [2] = test system: PAK7
# [3] = test system: T1, PCTK1
# T1 construct: gene CDK16
# [4] = test system: T2, PCTK2
# T2 construct: gene CDK17
# [5] = test system: T3, PCTK3
# T3 construct: gene CDK18
# [6] = test system: PDGFRA
# [7] = test system: PDGFRB
# [8] = test system: PDPK1
# [9] = test system: PFTAIRE2
# [10] = test system: T4, PFTK1
# T4 construct: gene CDK14
# 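Also: KINOMEscan kinase panel screen.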
Compound,%Inh [1] [%],%Inh [2] [%],%Inh [3] [%],%Inh [4] [%],%Inh [5] [%],%Inh [6] [%],%Inh [7] [%],%Inh [8] [%],%Inh [9] [%],%Inh [10] [%]
Cn1cncc1-c1ccc2ncnc(Nc3ccc(OCc4ccccc4)cc3)c2c1 [GW320571],0,0,0,0,7,0,9,9,20,0
Cc1cc(NCC(c2ccccc2)c2ccccc2)nc(NCc2ccc(C(F)(F)F)cc2)n1 [GW497681],0,0,0,13,35,0,21,0,13,18
O=c1cc(N2CCOCC2)nc2n(Cc3cccc(Cl)c3Cl)ccn12 [GSK2286295],0,22,6,15,13,0,37,0,23,2
Cc1c(O)cccc1Nc1ccnc2ccc(C(F)(F)F)cc12.Cl [GW466413],0,0,0,0,0,0,5,0,0,0
Cc1cccc(-c2nc(Nc3cccc(C(N)=O)c3)c3ccccc3n2)n1 [GW876019],0,0,0,0,0,0,5,0,20,0
Nc1ncnc2[nH]c(-c3ccccc3)nc12 [AH5015],0,0,3,0,0,9,42,21,6,11
Cn1ccc2ncnc(Oc3cccc(C(=O)Nc4ccccc4)c3)c21,0,0,0,2,0,12,39,0,0,7
COc1cccc(NC(=O)NC2CCN(c3ccnc(Nc4ccc(F)cc4)n3)C2)c1 (centres unmarked) [GSK1379721],0,10,1,14,19,9,42,0,28,0
CS(=O)(=O)c1ccc(-c2nc3n(c2-c2ccncc2)CCC3)cc1 [SKF-105942],99.2,0,11,0,0,0,4,0,12,37
Cc1csc(-c2nc(Nc3ccncc3)c3ccccc3n2)n1 [GW869640],0,8,20,0,12,36,0,0,21,5
Cl.c1ccc(-c2n[nH]cc2-c2ccnc(-c3ccc(CN4CCOCC4)cc3)c2)nc1 [GW776245],14,0,0,11,6,0,0,21,19,0
Cc1nnc(-c2ccc3occ(-c4ccc(S(C)=O)cc4)c3c2)[nH]1 (centres unmarked),13,5,8,0,0,36,0,0,24,6
CS(=O)(=O)c1ccc(-c2c(-c3ncn[nH]3)sc(N3CCOCC3)c2C#N)cc1,12,0,0,3,14,6,20,0,0,13
COC(=O)c1c(-c2ccccc2)c2cc(C(=O)O)ccc2c(=O)n1Cc1ccccc1,16,0,8,0,0,65,99.4,14,0,0
Cn1ccc2ncnc(Oc3ccc(Nc4nc5ccccc5[nH]4)cc3)c21,9,0,0,0,12,8,0,19,7,0
Cc1cccc(-c2nc(-c3ccc(S(C)(=O)=O)cc3)sc2-c2ccnc(NCCc3ccccc3)c2)c1,5,5,15,3,0,89,100,17,5,0
Cc1cc(-c2ccc3c(c2)CC[C@@H](N[C@@H](C)c2ccccc2)C3)cnc1N.Cl [GW412617],5,15,6,0,0,0,75,22,6,0
